High-throughput results deposited in PubChem BioAssay by National Center for Advancing Translational Sciences (NCATS).
An excerpt weighted towards active compounds, which were near 2.9% of everything screened.
TRPML1 agonist = qHTS for Agonists of the Human Mucolipin Transient Receptor Potential 1 (TRPML1); Mucolipin-1 (Homo sapiens), Q9GZU1; TRPML1-expressing cells, Ca2+ dye fluorescence, FDSS; activation, % (test concentration not listed); 410,000 compounds, 0.12% hits; in the data active = activation above about 50%; inconclusive = mostly about 30% to 49%; also: 0% is about no effect
Target sequence (Q9GZU1 whole entry, looked up): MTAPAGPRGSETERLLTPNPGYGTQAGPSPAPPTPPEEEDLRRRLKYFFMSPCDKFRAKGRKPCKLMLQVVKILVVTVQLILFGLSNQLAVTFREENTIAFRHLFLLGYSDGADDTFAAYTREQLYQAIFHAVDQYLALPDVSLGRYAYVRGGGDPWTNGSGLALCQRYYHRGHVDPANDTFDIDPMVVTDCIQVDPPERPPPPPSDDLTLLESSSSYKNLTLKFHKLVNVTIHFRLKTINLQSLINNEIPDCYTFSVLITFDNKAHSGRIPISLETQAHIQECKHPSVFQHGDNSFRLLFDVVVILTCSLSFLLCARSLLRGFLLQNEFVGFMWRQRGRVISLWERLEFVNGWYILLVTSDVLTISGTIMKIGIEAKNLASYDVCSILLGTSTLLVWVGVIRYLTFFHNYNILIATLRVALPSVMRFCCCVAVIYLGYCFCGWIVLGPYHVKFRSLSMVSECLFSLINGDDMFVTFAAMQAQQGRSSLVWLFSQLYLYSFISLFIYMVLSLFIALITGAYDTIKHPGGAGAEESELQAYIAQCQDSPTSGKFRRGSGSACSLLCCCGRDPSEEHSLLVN
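Calcium fluorescence on an FDSS kinetic reader gave the read-out. Tet-induced TRPML1-DL cells were plated overnight, dye-loaded (Ca8 with quencher, 45-90 min, room temperature, dark), then read 110 s after compound addition, and again 110 s after 4uM final 54-4 (EC80).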
TRPML1 blocker = qHTS for Inhibitors of the Human Mucolipin Transient Receptor Potential 1 (TRPML1); Mucolipin-1 (Homo sapiens), Q9GZU1; TRPML1-inducible cells, Ca2+ dye fluorescence, FDSS; stronger effect = lower value; inhibition of EC80 agonist-evoked calcium signal; activity change, negative = inhibition, % (no concentration beside the values); 390,000 compounds, 0.02% hits; AID 624415, 2012; in the data active = activity change below about -50%; inconclusive = between about -30% and that limit;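 also: stimulus is agonist 54-4 at its EC80 concentration; % is scaled to controls: 0 for no effect and ±100 for the full control effect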
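Tet-induced TRPML1-DL cells loaded with Ca8 no-wash calcium dye were read kinetically on FDSS. Compound addition was followed by EC80 agonist 54-4 (4 uM final); inhibition was read over 110 s.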
D3 ag = qHTS of D3 Dopamine Receptor Agonist: qHTS. D(3) dopamine receptor (Homo sapiens), P35462. D3R DiscoveRx beta-arrestin cells, luminescence, 90 min. max activation, %. 410,000 compounds, 0.58% hits; in the data active = max activation above about 30%; also: 0% is about no effect
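Agonist mode: compounds and dopamine controls were applied to plated cells for 90 min at 37 degrees C after an overnight attachment at 1500 cells/well. Luminescent read-out followed 30 - 60 minutes at room temperature with DiscoveRx detection reagent.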
DRD3 antagonist = qHTS of D3 Dopamine Receptor Antagonist: qHTS; D3R cells, DiscoveRx beta-arrestin luminescence, antagonist mode; stronger effect = lower value; max response, negative = inhibition, %; AID 652054, 2013; D(3) dopamine receptor (Homo sapiens), P35462; 360,000 compounds, 2.5% hits; in the data active = max response below about -50%; inconclusive = no clear call, values can overlap the other calls; also: % is scaled to controls: 0 for no effect and ±100 for the full control effect
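Cells plated overnight at 1500 cells/well, then exposed to library compounds with dopamine controls for 90 minutes at 37 degrees C. DiscoveRx reagent added for 30–60 minutes at room temperature; luminescence read, quantitative HTS format.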
An asterisk follows results filed as active; ? = inconclusive; nt = no result given.

SMILES | TRPML1 agonist | TRPML1 blocker | D3 ag | DRD3 antagonist
COc1cc(/C=N/NC(=O)C2COc3ccccc3O2)ccc1O (configuration not stated) | 0 | -13 | -11 | -56*
CCOc1ccc(C(=O)NCC(c2ccc3c(c2)OCO3)N2CCN(C)CC2)cc1 (configuration not stated) | 0 | -20 | -6 | nt
O=C(Nc1ccc(OCc2ccccc2)cc1)Nc1nnc([C@H]2C[C@H](O)[C@@H](CO)O2)s1 | -1 | nt | -14 | -53*
O=C(NCc1cccs1)c1nn(-c2ccccc2F)nc1CO | 1 | -5 | -13 | nt
O=C(CN1C(=O)C2(OCCO2)c2ccccc21)c1ccc(Cl)cc1 | 2 | 9 | 3 | -22
CCN(CC)C(=O)Nc1ccc(OCC(O)CNC(C)(C)C)c(C(C)=O)c1 (configuration not stated) | nt | nt | 2 | nt
COc1ccccc1N1CCN(C2CCCN(C(=O)c3cc(C4CC4)on3)C2)CC1 (configuration not stated) | 1 | -61* | -15 | -9
CC(C)c1ccc(C(=O)C[N+]2(C)CCOCC2)cc1 | 0 | nt | nt | nt
COc1ccc(OCCN2CCC(C(=O)NC(c3ccc(Cl)cc3)c3cnccn3)CC2)cc1 (configuration not stated) | 0 | nt | -13 | ?
COc1ccc(CC(=O)NNC2=Nc3cccc4cccc2c34)cc1 | 0 | 10 | -22 | -79*
COc1ccc(CCn2c(=S)[nH]c(=O)c3nccnc32)cc1OC | -1 | nt | nt | nt
CCOc1ccc(C(Nc2cccnc2)c2cc(Cl)c3cccnc3c2O)cc1 (configuration not stated) | 1 | -8 | 8 | -58*
COCCCNCCCCOc1ccc(OCc2ccccc2)cc1 | 1 | 0 | -2 | -11
Cn1cnc(S(=O)(=O)N2CCC(C(=O)N3CCN(c4ccc(Cl)cc4)CC3)CC2)c1 | 2 | 19 | 9 | nt
CN(C)CCCN(C(=O)CCS(=O)(=O)c1ccccc1)c1nc2cc3c(cc2s1)OCO3 | 1 | -5 | -6 | ?
CC(C)(C)c1ccc(S(=O)(=O)N2CCN(c3nc(-c4ccccc4)nc4ccccc34)CC2)cc1 | 0 | nt | nt | nt
C=CCc1cccc(Cl)c1OCCCNC1CCCC1 | -1 | 46 | -9 | -89*
Nc1ccc2oc3ncccc3c(=O)c2c1 | 0 | 27 | 1 | -98*
Cc1ccc(C)c(S(=O)(=O)NCC(c2ccco2)S(=O)(=O)c2ccc(F)cc2)c1 (configuration not stated) | 0 | -8 | -13 | nt
Cc1cccc(C(=O)Nc2ccc(C(=O)OCc3cc(=O)n4nc(CC(C)C)sc4n3)cc2)c1 | 0 | -25 | -8 | nt
O=C(NC1CCCCC1)N1CCCC(c2nc3ccccc3[nH]2)C1 (configuration not stated) | 0 | 19 | -18 | -126*
COc1ccc2[nH]c(=O)c(CN(c3ccccc3OC)S(=O)(=O)c3ccccc3)cc2c1 | 0 | 3 | -4 | 51
CCCCN(C(=O)c1ccccc1F)c1c(N)n(CCC)c(=O)[nH]c1=O | -1 | 13 | 33* | 2
CCc1nc2c(OCc3ccc(F)cc3)cccn2c1N(C)C(=O)c1ccco1 | -1 | 0 | -16 | -10
CCOC(=O)c1cc(-c2ccccc2)n(CCC(=O)NCCc2ccccc2)c1C | 3 | -13 | -26 | nt
SMILES | TRPML1 agonist | TRPML1 blocker | D3 ag | DRD3 antagonist
CCOC(=O)C1CCN(Cc2ccc(F)c(F)c2)CC1 | 1 | -15 | -30 | ?
OCCC1CN(Cc2nc(-c3ccccc3)cs2)CCN1C1CCCC1 (configuration not stated) | -1 | -13 | -17 | -6
CCCCN(C=O)c1c(CC)nc2c(OCc3ccc(Cl)cc3Cl)cccn12 | 3 | 62 | -13 | -57*
CN(CCOc1ccccc1)CC(O)COc1ccccc1 (configuration not stated) | -1 | 4 | -11 | -74*
COCCNC(=O)c1onc(CSc2ccc(F)c(F)c2)c1C(=O)NCCOC | -1 | -15 | 30* | 0
N#Cc1c(-c2ccccc2)ccn(Cc2ccccc2Cl)c1=O | 2 | 24 | -1 | -51*
CC(C)(CNCc1ccccc1)NS(=O)(=O)c1ccccc1 | 1 | 18 | -23 | -2
O=[N+]([O-])c1cc(Cl)cc(/C=N/Nc2nc3ccccc3s2)c1O | 3 | 18 | -18 | -60*
O=C(Nc1cccc(Cl)c1)c1ccc(NCCCN2CCOCC2)c([N+](=O)[O-])c1 | 0 | 12 | -12 | -89*
Nc1ccc2c(c1)N1CCN=C1S2 | 1 | -11 | -2 | -64*
Cc1ccc(N=Nc2ccc(O)c3ncccc23)cc1C | 1 | -14 | -9 | -69*
O=c1[nH]c2ccccc2cc1-c1noc(-c2cccnc2)n1 | 0 | 11 | 48* | 8
COc1cccc2c1[C@@H]1CN(CCCCn3c(=O)[nH]c4c(sc5ncc(-c6ccccc6)nc54)c3=O)C[C@@H]1CO2 | -1 | 0 | -16 | -99*
O=C(CN1CCN(c2ccccc2O)CC1)NC(c1ccccc1)c1ccccc1 | -1 | 0 | -19 | -56*
O=C(NCCCN1CCCC1)c1ccc2c(c1)N(Cc1ccc(F)cc1)C(=O)c1ccccc1S2=O (configuration not stated) | 0 | -10 | -15 | ?
Cc1cc(C)c(S(=O)(=O)c2ccc(Cl)cc2)c(Cl)n1 | 2 | 13 | -4 | 2
COc1cccc(/C=C2/SC(=S)N(CC(=O)Nc3nccs3)C2=O)c1 | -1 | nt | nt | nt
CC(C)OC(=O)c1cc(NC(=S)Nc2ccc([N+](=O)[O-])cc2)cc(C(=O)OC(C)C)c1 | -1 | 2 | 3 | -63*
Cc1cc2oc(=O)cc(CN3CCN(c4ccccc4)CC3)c2cc1Cl | -1 | nt | 5 | 14
CCn1c(C)nc2cc(S(=O)(=O)N3CCCCC3)ccc21 | 1 | 33 | -5 | 1
COC(=O)c1ccc(OCCCCN2CC(C)OC(C)C2)cc1 (configuration not stated) | 0 | 9 | -15 | -75*
CC(C)CC(=O)OC(C)(C)[C@@H]1Cc2c(ccc3ccc(=O)oc23)O1 | 4 | -11 | 12 | -27
O=C(c1ccc(Cl)cc1)c1ccc(CN2C(=O)c3ccccc3C2=O)o1 | 4 | 21 | -5 | -64*
NNCCc1ccccc1 | 0 | 26 | -21 | -113*
